The record followed here is PubChem BioAssay (NCATS).

SMILES strings stand for the structures. Records with an inconclusive call do not appear. Where a call stands in place of a potency, no number is given. Activity calls are given as the source filed them. The call rests on the fitted dose curve; in most records, active means well fitted cell-killing curve with a large enough effect; inconclusive means small, poorly fitted or top-dose-only effect; inactive means flat fitted curve, though single readings scatter.
Potency means the concentration at half of the fitted maximal effect.

The assay in a line: qHTS of pediatric cancer cell lines to identify multiple opportunities for drug repurposing: Primary screen for control Hh wild type fibroblast cells (AID 1347106). Further: nearly all actives have a fitted effect of over 55% in size. Conditions: Hh wild-type fibroblast viability, CellTiter-Glo luminescence, 48 h; series mostly up to 46 µM. The source says:
Drug repurposing or repositioning has been offered as a strategy for drug development in oncology programs. This approach has special potential for childhood cancers and other rare or orphan diseases, where the expected return on new drug development has been a disincentive to pharmaceuticals.
In this project we exploit the poly-pharmacology of drugs to discover new indications via phenotypic screening of a panel of 19 well-characterized cell lines derived from solid tumors seen in children and adolescents. The goal is to identify approved drugs with previously unrecognized anticancer properties that has the potential to reveal new mechanisms and biological processes involved in carcinogenesis or drug resistance. We employed a titration-based paradigm (quantitative high-throughput screening or qHTS), where all compounds were tested at multiple concentrations for their effect on cell viability. Concentration-response curves (CRCs) were derived directly from the primary screen, and both potency and efficacy values were used to identify compounds with robust bioactivity profiles. We screened the NIH Chemical Genomics Center (NCGC) Pharmaceutical Collection (NPC) and Mechanism Interrogation Plate (MIPE) small molecule collections of approved and investigational compounds against these cell lines; and measured metabolically active cells after 48 hours of compound treatment as a proxy for cell viability.
Assay Submitter: Nathalia J. Martinez, National Center for Advancing Translational Sciences, National Institutes of Health, Rockville, MD, USA; email: natalia.martinez@nih.gov
[1] Shen, M et al. Quantitative high-throughput phenotypic screening of pediatric cancer cell lines identifies multiple opportunities for drug repurposing. Oncotarget 2017 Dec 19;9(4):4758-4772. PMID 29435139.
The cells were obtained from University of North Carolina (UNC), Pediatric Preclinical Testing Program (PPT), and Coriell Institute (CI).
qHTS cell viability assay:
Cells were assayed in growth media at a density of 500-1,000 cells/well. Five microliters of cells were dispensed into 1,536-well, white, solid-bottom, TC-treated plates (Greiner Bio One) using a multidrop dispenser and incubated at 37 degrees C, 5% CO2, under a humidified atmosphere for 5 hours. Twenty-three nanoliters of compounds and controls (neutral control DMSO or positive control bortezomib at final concentration of 2.3 µM) were subsequently transferred by Kalypsys pintool. For primary screens, the MIPE collection was tested at 11-point dilutions (final concentrations range from 0.78 nM to 46 µM) and the NPC collection at 8-point dilutions (final concentrations range from 0.59 nM to 46 µM). Compounds tested in follow-up screens were assayed at 11-point dilutions. Cells were incubated for 48 hours, followed by addition of 3 µL of CellTiter-Glo (Promega). After a 15 min incubation at room temperature, samples were analyzed for luminescence intensity using a ViewLux High-throughput CCD imager equipped with clear filters.
In general terms: qHTS replaces the single test concentration by a dilution series.
For `CC1(C)O[C@@H]2C[C@H]3[C@@H]4CCC5=CC(=O)C=C[C@]5(C)[C@@]4(F)[C@@H](O)C[C@]3(C)[C@]2(C(=O)CO)O1`, the Potency entry was “inactive”. Regarding `Cc1cc(O)c2c(O)c3c(O)cccc3cc2c1`, the Potency entry was “inactive”. Take `O=C(Nc1ccc(S(=O)(=O)N2CCOCC2)cc1)c1cc(Cl)ccc1NS(=O)(=O)c1ccc(Cl)s1`: the Potency result is “inactive”. Turning to `COc1ccc(/C(C)=C/C(=O)O)c(OC)c1`, the Potency entry was “inactive”. Regarding `CCCC(CCC)(C(=O)OCC)C(=O)OCC`, the Potency result is “inactive”. For `Nc1cc(C(F)(F)F)ccc1S` the value was “inactive”; for `O=C1c2ccccc2CCc2ccccc21`, “inactive”; for `CCOC(=O)C(=O)CCCCCCl`, “inactive”. Under `CCCC(=O)O[C@]1(C(=O)CCl)[C@@H](C)C[C@H]2[C@@H]3CCC4=CC(=O)C=C[C@]4(C)[C@@]3(F)C(=O)C[C@@]21C` stands “inactive”; under `COCCOCC(OC)OC`, “inactive”.

`O=C1Cc2cc(Cl)ccc2N1`: the Potency entry was “inactive”.

Take `Cc1[nH]cnc1-c1ccc(Cl)cc1`: the Potency result was “inactive”. In the case of `Cc1ccc(CCn2c3c(c4cc(Cl)ccc42)CN(C)CC3)cn1`, the Potency result was “inactive”. As to `Cc1cc(=O)oc2cc(O[C@@H]3SC[C@@H](O)[C@H](O)[C@H]3O)ccc12`, the Potency entry was “inactive”. As for `CC(C)Cc1ccc(C(C)C(=O)OCc2ccccn2)cc1` (stereo not given), the Potency result was “inactive”. With `O=C1[C@@H]2[C@H]3CC[C@H](C3)[C@@H]2C(=O)N1CCCCN1CCN(c2ncccn2)CC1`, the Potency result is “inactive”. For the compound `CCN1CCN(c2cc(-c3ccc(F)cc3)c3c(n2)CCCCCC3)CC1`, the Potency entry is “inactive”. In the case of `O=C(O)c1ccccc1Nc1cc(Cl)ccc1C(=O)O`, the Potency entry is “inactive”. Consider `COC(=O)/C=C\C(=O)OC`, for which the Potency entry is “inactive”.

Consider `CC(C)=CCNc1ncnc2c1ncn2[C@@H]1O[C@H](CO)[C@@H](O)[C@H]1O`, for which the Potency is 8.41 µM (active). For `CN(C)CCN1CCN(c2cccc(Cl)c2)C1=O` the value was “inactive”. In the case of `CC(C)C(=O)Nc1cccc(C(F)(F)F)c1`, the Potency result was “inactive”. As for `CO[C@@]1(NC(=O)CSC[C@@H](N)C(=O)O)C(=O)N2C(C(=O)O)=C(CSc3nnnn3C)CS[C@@H]21`, the Potency entry is “inactive”. As for `CN1CCC(N(Cc2cccs2)c2ccccc2)CC1`, the Potency entry is “inactive”.

Consider `COc1ccc2cc(C=O)ccc2c1`, for which the Potency entry was “inactive”.

Turning to `Cc1ccc(/C=N/n2c(-c3ccccc3)csc2=S)cc1`, the Potency result is “inactive”. For `COc1cc(S(N)(=O)=O)cc(C(=O)O)c1OC`, the Potency result was “inactive”. On to `CCN(CC)CC(=O)OCC(=O)[C@@]1(O)CC[C@H]2[C@@H]3CCC4=CC(=O)CC[C@]4(C)[C@H]3[C@@H](O)C[C@@]21C`, for which the Potency result is “inactive”. On to `CCOC(=O)NNc1ccc(N(CC)CC(C)O)nn1` (stereo not given), for which the Potency entry is “inactive”. Take `CCOC(=O)Cn1cccc1-c1nc(-c2ccc(OC)cc2)c(-c2ccc(OC)cc2)s1`: the Potency entry is “inactive”. For the compound `CN(C)CCCOC1(Cc2ccccc2)CCCCCC1`, the Potency entry was “inactive”. Under `C[C@@H]1CCC[C@H](C)N1CCCC(O)(c1ccccc1)c1ccccn1` (stereo not given in full) stands “inactive”. Under `Nc1c(I)cc(I)c(C(=O)N(CCC(=O)O)c2ccccc2)c1I` stands “inactive”; under `Cc1cc(CCCOc2c(C)cc(-c3noc(C(F)(F)F)n3)cc2C)on1`, “inactive”; under `CCC(C(=O)OCCN1CCOC(c2ccccc2)C1C)c1ccccc1` (stereo not given), “inactive”. For `CC1CCCCN1CCCOC(=O)c1ccc(OC2CCCCC2)cc1` (stereo not given), the Potency result was “inactive”. As to `Cc1cccc(N(C)C(=S)Oc2ccc3c(c2)C2CCC3C2)c1` (stereo not given), the Potency entry was “inactive”.

Take `O=C(O)CNC(=O)CNC(=O)CNC(=O)CSC(=O)c1ccccc1`: the Potency entry was “inactive”. On to `CNC(=O)c1c(I)c(NC(C)=O)c(I)c(C(=O)O)c1I`, for which the Potency result is “inactive”. Under `CCOc1ccc(NS(=O)(=O)c2ccc(N)cc2)nn1` stands “inactive”.
